Experimental data from PubChem BioAssay (NCATS).
Records with an inconclusive call do not appear. Active and inactive are the calls of the source. Calls follow the shape of the dose curve; as a rule, active = well fitted activation curve with a large enough effect in the main read-out, with a control signal flat (not every such curve was filed as active); inconclusive = small, poorly fitted or top-dose-only effect, or effect the other way, or a change in a side signal; inactive = flat fitted curve, though single readings scatter.

target: 3',5'-cyclic-AMP phosphodiesterase 4B (Homo sapiens) (UniProt Q07343); test: qHTS Assay for Inhibitors of PDE-IV (AID 607); conditions: HEK293 ACTOne CNG channel cells, membrane potential fluorescence; series mostly up to 22.9 µM
Sequence (Q07343 whole entry, looked up): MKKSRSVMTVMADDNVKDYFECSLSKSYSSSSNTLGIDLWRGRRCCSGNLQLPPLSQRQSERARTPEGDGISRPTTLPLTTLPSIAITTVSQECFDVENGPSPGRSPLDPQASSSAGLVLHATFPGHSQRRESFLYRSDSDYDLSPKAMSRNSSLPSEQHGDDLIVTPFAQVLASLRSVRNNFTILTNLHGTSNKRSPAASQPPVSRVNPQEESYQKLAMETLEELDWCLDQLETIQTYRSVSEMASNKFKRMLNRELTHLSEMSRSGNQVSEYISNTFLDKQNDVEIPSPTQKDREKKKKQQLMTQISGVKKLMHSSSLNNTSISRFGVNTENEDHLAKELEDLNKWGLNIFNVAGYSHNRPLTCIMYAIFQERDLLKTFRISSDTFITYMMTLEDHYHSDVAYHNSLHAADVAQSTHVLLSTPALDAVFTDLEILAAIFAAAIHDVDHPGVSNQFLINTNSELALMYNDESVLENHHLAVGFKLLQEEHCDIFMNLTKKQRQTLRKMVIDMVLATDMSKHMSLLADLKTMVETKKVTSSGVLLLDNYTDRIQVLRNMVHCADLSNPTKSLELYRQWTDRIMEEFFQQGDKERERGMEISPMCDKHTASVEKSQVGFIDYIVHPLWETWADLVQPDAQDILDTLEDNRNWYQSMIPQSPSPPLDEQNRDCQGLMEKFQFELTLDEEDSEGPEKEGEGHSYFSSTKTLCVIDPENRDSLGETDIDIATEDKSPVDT
Outline: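 Cell-based read-out of cAMP via a modified cyclic nucleotide-gated channel and membrane potential dye (535/590 nm) in HEK293 cells expressing PDE4 endogenously. Compounds tested up to 22.9 uM final; 100 uM RO 20-1724 reference.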

SMILES	outcome
CC[N+](C)(CC)CCOC(=O)C1c2ccccc2Oc2ccccc21	inactive
CCCNC(C)(C)COC(=O)c1ccccc1	inactive
Cc1cc(NC(=O)C2=C(O)c3ccccc3S(=O)(=O)N2C)no1	inactive
CN1C(C)(C)CCCC1(C)C	inactive
CN/C(=C\[N+](=O)[O-])NCCSCc1csc(CN(C)C)n1	inactive
C[C@@H]1CCC[C@H](C)N1	inactive
C[N+](C)(C)CC[N+]1(C)Cc2c(Cl)c(Cl)c(Cl)c(Cl)c2C1	inactive
Cc1c(NC(=O)c2cccnc2)c(=O)n(-c2ccccc2)n1C	inactive
NS(=O)(=O)c1cc2c(cc1C(F)(F)F)NCNS2(=O)=O	inactive
CCCCC1(COC(=O)CCC(=O)O)C(=O)N(c2ccccc2)N(c2ccccc2)C1=O	inactive
CCN(CC)CCc1nc(-c2ccccc2)no1	inactive
CC(=O)N[C@@H](CC(C)C)C(=O)O	inactive
Cn1c([N+](=O)[O-])cnc1COC(N)=O	inactive
COc1ccc2cc(CCC(C)=O)ccc2c1	inactive
NS(=O)(=O)c1ccc(C(=O)O)cc1	inactive
NC(=O)CC[C@@H](N)C(=O)O	inactive
O=C(O)c1ccccc1C(=O)Nc1ccc(S(=O)(=O)Nc2nccs2)cc1	inactive
NC(N)=NS(=O)(=O)c1ccc(N)cc1	inactive
CCc1cccc(CC)c1NC(=O)CN(CC(=O)O)CC(=O)O	inactive
Cc1c(NC(C)C)c(=O)n(-c2ccccc2)n1C	inactive
CC(C)(C)C(=O)OCOC(=O)[C@@H]1N2C(=O)[C@@H](NC(=O)[C@H](N)c3ccccc3)[C@H]2SC1(C)C	inactive
CCS(=O)(=O)CCn1c([N+](=O)[O-])cnc1C	inactive
Cn1c(=O)c2c(ncn2CCO)n(C)c1=O	inactive
O=S1(=O)OC(c2ccc(O)cc2)(c2ccc(O)cc2)c2ccccc21	inactive
CN(C(=O)c1c(O)c2ccccc2n(C)c1=O)c1ccccc1	inactive
COc1ccc(NS(=O)(=O)c2ccc(N)cc2)nn1	inactive
O=C(O)c1ccccc1OP(=O)(O)O	inactive
CC[N+](CC)(CC(=O)Nc1c(C)cccc1C)Cc1ccccc1	inactive
CC(C)=CCC/C(C)=C/CO	inactive
